# The list is not random: actives were taken first. Their share in the collection is about 5.2%.
# Vif imaging = inhibitors of HIV Vif; AID 602346; inhibition, % at 7.49 µM; HEK293T cells, Vif self-association by quenched fluorescence, imaging, 24 h; 340,000 tested, 0.35% active; in the data active = inhibition above about 50%, passing the limit was not always enough; inconclusive = no clear call, values can overlap the other calls; inactive = below about 31%
# SMARCA2 act = increases SMARCA2 function in MMTV reporter cells | MG213 cells, MMTV-luciferase reporter, dexamethasone, overnight | activation, % at 9.1 µM | 370,000 tested, 1% active; in the data active = activation above about 7.8%;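 note: 0% = vehicle wells and 100% = reference activator wells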
# SKN-1 inh = C. elegans SKN-1 inhibition | C. elegans VP596 Pgst-4::GFP/RFP ratio, acrylamide-induced, 24 h | inhibition, % at 21.8 µM | 360,000 tested, 0.49% active | AID 624304;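 active = interference check ratio from 0.5 to 1.5 plus GFP to RFP signal ratio inhibition reaching or exceeding a fixed threshold, cut at about 30% in these data, passing the limit was not always enough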
# esBAF inh = inhibitors of esBAF chromatin remodeling in mouse ES cells | Bmi1-luciferase knock-in reporter, 24 h; 100% = twice the neutral-well signal | reporter increase, % at 12.5 µM | 350,000 tested, 2% active; in the data active = activation above about 40%; inconclusive = no clear call, values can overlap the other calls;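 note: 0% = median of the plate's neutral control wells and 100% = double that signal; a rise in the Bmi1 reporter signal indicates esBAF inhibition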
# NadD inh = NadD (S. aureus) enzyme inhibition; purified NadD enzyme, colorimetric absorbance read-out; 360,000 tested, 0.78% active; AID 602399; inhibition, % at 20 µM; in the data active = inhibition above about 26%
# NR3A LBD binder = modulates the human NR3A ligand-binding domain | NR3A LBD differential scanning fluorimetry, Tm shift; 0% = protein alone, 100% = glycine-bound protein | Tm shift relative to glycine control, % at 25 µM | 340,000 tested, 2.5% active;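 active = melting temperature shift of at least 10% of the positive control shift, at one fixed dose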
# SMARCA2 act conf = confirmation of SMARCA2 (BRM) function activators | shares compounds with SMARCA2 act | MG213 cells, MMTV-luciferase with dexamethasone, luminescence, overnight; MG213 cells expressing E1A, Rb sequestered; DMSO wells 0%, reference activator 100% | activation, % at 9.1 µM | 3,500 tested, 30% active;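 active = activation above its plate's cutoff, the mean activation of tested wells plus 3 SD, cut at about 7.9% in these data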
# GAL4-VP16 Luc = GAL4-VP16 reporter activation counter-screen; 3,500 tested, 41% active; shares compounds with SMARCA2 act; HEK293 GAL4-VP16 pG5luc reporter, luciferase luminescence; scaled: DMSO wells 0%, SAHA wells 100%; activation, % at 9.1 µM;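 active = activation above the solvent-only control well mean plus 3 SD, averaged across control plates, cut at about 5.2% in these data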
# * = called active by the depositor; ? = inconclusive; nt = no result shown.
SMILES,Vif imaging,SMARCA2 act,SKN-1 inh,esBAF inh,NadD inh,NR3A LBD binder,SMARCA2 act conf,GAL4-VP16 Luc
Cc1ccc(-c2nc(NCCN(C)C)c3ccccc3n2)cc1,-2.7,12.7*,5.1,3.3,-7.4,-0.4,15.0*,1.6
C/C(=C\c1ccccc1)C(=O)Nc1cc(C)on1,8.8,9.9*,20.6,55.6*,0.6,-0.7,5.2,6.9*
CO[C@H]1CN(C)C(=O)c2cc(NC(=O)Nc3ccccc3F)ccc2OC[C@@H](C)N(C)C[C@H]1C,nt,nt,nt,-0.7,nt,nt,nt,nt
COc1cc2c(cc1NC(=O)CSc1nccn1C)oc1ccccc12,-4.9,4.1,6.3,24.9,1.2,-5.3,nt,nt
COc1cc(/C=N/N(C)c2ccccc2)ccc1O,3.0,9.3*,4.0,37.5,-3.4,-30.4,3.5,9.9*
COc1ccccc1NC(=O)Nc1nnc(CC(=O)Nc2ccccc2)s1,nt,-2.2,nt,nt,nt,nt,nt,nt
O=C1NC[C@H](Cc2ccccc2)N(C[C@@H]2CCCN2C[C@H](Cc2ccccc2)N2C[C@H](Cc3ccccc3)N(CC3CCCCC3)C(=O)C2=O)C1=O,32.5,-4.6,11.0,-1.3,21.9,nt,nt,nt
CNC[C@@H]1OCCCC[C@H](C)Oc2ccc(N(C)C)cc2C(=O)N([C@@H](C)CO)C[C@H]1C,nt,nt,nt,-3.6,nt,nt,nt,nt
O=[N+]([O-])c1ccc(/C=N/n2c(-c3ccccc3)n[nH]c2=S)cc1,-4.3,0.4,6.0,-4.2,5.5,1.3,nt,nt
O=c1c2c(nc3cc(-c4ccc(Cl)cc4)[nH]n13)CCS2,0.7,12.6*,3.2,nt,9.1,4.4,8.6*,7.6*
COc1ccc(Oc2c(C=O)c3ccccc3n2C)cc1,3.5,-0.6,1.9,nt,-2.2,0.7,nt,nt
Cc1cccc2nc(CSc3ccc(Cl)cc3)cn12,-10.4,10.2*,7.6,75.7*,-1.2,-1.2,6.3,1.0
CN(C)CC(=O)Nc1ccc2c(c1)[C@H]1C[C@@H](CC(=O)NCc3cc(F)ccc3F)O[C@@H](CO)[C@H]1O2,nt,nt,nt,8.1,nt,nt,nt,nt
COc1cc(/C=N/NC(N)=O)cc(Br)c1OCc1ccc(C)cc1,-1.3,-0.4,-12.1,-8.4,-4.7,-1.1,nt,nt
C[C@@H]1CCCCO[C@@H](CN(C)Cc2ccc3c(c2)OCO3)[C@H](C)CN([C@@H](C)CO)C(=O)c2cc(NC(=O)CCCN(C)C)ccc2O1,nt,nt,nt,-2.3,nt,nt,nt,nt
COc1cc2ccccc2cc1C(=O)Nc1ccc(N2CCN(C)CC2)cc1,1.8,18.6*,31.8,24.7,-6.5,1.1,9.7*,8.8*
COc1ccc(NC(=O)Nc2ccc3c(c2)C(=O)N([C@H](C)CO)C[C@H](C)[C@H](CN(C)Cc2ccc(C(F)(F)F)cc2)OCCCC[C@H](C)O3)cc1,nt,nt,nt,2.8,nt,nt,nt,nt
O=C(O)c1ccccc1C1Nc2ccccc2C(=O)N1CCCN1CCOCC1 (centres undefined),-4.8,11.6*,-12.1,nt,-6.7,0.3,-1.8,0.7
O=C1NC(NS(=O)(=O)c2ccccc2)(C(F)(F)F)C(=O)N1Cc1ccccc1 (centres undefined),-3.4,0.6,-4.1,2.0,1.6,-1.3,nt,nt
COC(=O)CCNC(=O)c1ccc2nc(Cc3ccc(OC)c(OC)c3)oc2c1,-3.4,2.0,-5.8,?,0.1,2.5,nt,nt
O=C(Nc1ccccc1O)c1csc2c1CCCC2,-8.1,-1.3,-4.0,nt,-10.8,-5.2,nt,nt
CC(=O)N(C)C[C@H]1Oc2cc(C#Cc3ccccc3F)ccc2S(=O)(=O)N([C@H](C)CO)C[C@H]1C,nt,nt,nt,4.4,nt,nt,nt,nt
CN(C)C(=O)C[C@@H]1C=C[C@@H](NC(=O)C2CC2)[C@H](CO)O1,nt,nt,nt,2.6,nt,nt,nt,nt
CC1CN(C(=O)CCC(=O)NC(C)c2ccccc2)c2cc(Cl)ccc2O1 (centres undefined),-8.9,8.3*,4.2,-3.1,-3.7,0.1,-2.1,1.5
COc1ccccc1N1CCN(C(=O)C2CCN(C(=O)c3ccccc3Cl)CC2)CC1,-3.7,8.2*,24.3,4.0,-1.2,-0.8,-2.4,0.3
SMILES,Vif imaging,SMARCA2 act,SKN-1 inh,esBAF inh,NadD inh,NR3A LBD binder,SMARCA2 act conf,GAL4-VP16 Luc
C=CCN1C(=O)/C(=C/c2ccc(OC)cc2)S/C1=N/c1nccs1,23.7,10.3*,9.2,nt,0.7,-4.3,-1.0,1.1
COc1cccc(-c2cc(C(=O)N3CCCCC3C)no2)c1 (centres undefined),-6.4,11.6*,15.3,10.0,-3.5,1.4,6.3,11.9*
O=C(/C=C/Nc1cccc(C(F)(F)F)c1)c1ccco1,-8.6,8.7*,18.8,nt,2.7,6.4,9.2*,8.5*
Cc1ccc2cc(NC(=O)c3ccccc3)ccc2n1,-14.8,9.2*,-9.1,2.5,-3.5,-7.4,7.3,12.9*
C[C@H](CO)N1C[C@H](C)[C@H](CN(C)C(=O)Nc2ccccc2)Oc2ccc(NS(=O)(=O)c3ccc(F)cc3)cc2CC1=O,nt,nt,nt,-6.9,nt,nt,nt,nt
CN(C(=O)c1ccc2c(c1)SC1=NS(=O)(=O)CCN12)C(c1ccccc1)c1ccccc1,1.6,10.1*,8.4,nt,14.5,-3.2,13.9*,2.9
C=CS(=O)(=O)c1c2cc(OC)ccc2nc2ccc(OC)cc12,1.1,14.9*,19.6,nt,-0.6,-22.3,-8.7,13.3*
O=[N+]([O-])c1ccc2oc(-c3ccccc3)nc2c1,-4.6,0.6,34.9,nt,-0.5,-0.5,nt,nt
COc1ccc(/C=N\NC(=O)c2nn(C)cc2Cl)cc1CN1CCOCC1,-0.7,10.5*,1.6,nt,-3.3,3.5,-2.1,2.1
C[C@H]1CN([C@@H](C)CO)C(=O)Cc2cc(NC(=O)Nc3ccc(C(F)(F)F)cc3)ccc2O[C@@H]1CN(C)Cc1ccc(C(=O)Nc2ccccc2N)cc1,nt,nt,nt,4.5,nt,nt,nt,nt
Cc1cccc(NC(=O)CN2C(=O)N/C(=C\c3ccccc3OCc3ccc(C(=O)O)cc3)C2=O)c1,-9.5,8.7*,4.7,4.1,9.4,-8.6,1.4,0.3
O=C(Nc1sc2c(c1C(=O)NCc1ccco1)CCCC2)c1ccc2c(c1)OCO2,12.8,8.9*,0.9,46.1*,8.3,-3.6,3.7,8.3*
COc1ccc(C(=O)OCC(=O)Nc2ccc3c(c2)OCCO3)c(OC)c1,-1.3,3.4,11.1,-0.9,-2.1,2.8,nt,nt
COc1ccc(-c2csc3ncnc(N4CCN(c5cccc(OC)c5)CC4)c23)cc1,-3.8,-0.6,1.0,-11.7,10.5,0.1,nt,nt
Cc1ccc(C(=O)CCNc2cccc(Br)c2)o1,-6.0,8.8*,-26.6,nt,-3.3,1.0,2.3,1.2
CCN(CC)CCOc1ccc2c(c1)C(=NO)c1cc(OCCN(CC)CC)ccc1-2,-3.2,23.4*,11.5,-81.0,-7.9,-0.9,75.8*,0.0
C/C(=N\NC(=O)c1ccn(C)n1)c1cccc(NC(=O)c2ccc(C)s2)c1,11.6,15.6*,2.0,nt,-3.6,-15.9,8.0*,6.0*

# Screens deposited in PubChem by several laboratories.
